Data published in the OligoGym collection.

Target: CCDC102B
Experiment: pooled miR-30 sensor sort-seq; sequence = guide strand
Conditions: shRNA
Also: reference of the scale not given here.

Sequence	sensor-assay potency score (higher = more potent)
TTTGTGACATCTTGAAATCAGG	-1.26
TTCAGCTCGAACTTTACTCCAT	0.199
TTGCATTTCATCATTATGTTGA	0.234
TTGATGATTGTTGCATCTGGAA	-0.905
TTGTTGAATAAATCAACACCAT	-0.659
TTATTCTGAGTTGTCTTCCTTC	0.72
TTAACTCACAAATCACTCTGTC	0.63
TTCACCTGGATCTTCAGCCTTC	0.0425
TAATCTATTTTTCTTATCCAAA	-1.3
TTTGTTAATACAACCTGCCATC	-1.01
TAACATTAGCTTCTAATGCCTC	-0.718

Target: CCDC105
Experiment: as above
Conditions: shRNA

Sequence	sensor-assay potency score (higher = more potent)
TAATCTTTCCTTCAGCTCCAAG	-0.875
TATATTTCGTACACCGGAGGAT	0.16
TTTTCTGACCCTGTGTGCGTGG	-0.545
TTCGCTGAGCCTGTGGTCGGTG	-0.476
TTGAGTAGGACCTCTGATTTTT	-1.1
TTGGACTCGACCAACAACCGCT	-0.0723
TTTGCCATTTCTACCAAGGTGT	-0.502
TTGCGCACTTCGCTGAGCCTGT	-0.764
TTCAGCTCCAAGGTCTCGCTCG	-0.194
TTAATCTTTCCTTCAGCTCCAA	0.0783
TTTTTCCATATCTCTCTCCATT	-1.2
TATCTGCAGCTGTTGCTCCCGG	-0.913

Target: CCDC111
Experiment: as above
Conditions: shRNA

Sequence	sensor-assay potency score (higher = more potent)
TTGTAAACTCTTCTTCCTCTTT	-0.271
TAAACCAGTAATTCTTCTGGGA	0.0581
TATAGTAAAACCAAAATTCAGC	-0.935
TAAAAGCTTGAGCTTGTCGATG	-0.777
TATTTCTTGTATAAACTCCGAG	-0.0493
TTTTATTGAAAGAAAATCCTTG	0.279
TTTGATGATTTATATAGCCGAA	-0.728
TTGTCGATGAAATAGTCTCCAG	-1.27

Target: CCDC124
Experiment: as above
Conditions: shRNA

Sequence	sensor-assay potency score (higher = more potent)
TTGAGCTTGGAGTCCTCCTCCT	-0.0303
TGAGCTTGGAGTCCTCCTCCTC	-1.05
TTTCAGCTGCGACAGCCGCATG	-1.52
TGACGTGTTTGTCGTCGTCCTT	-0.925
TTGAGCAGCTGTTTCAGCTGCG	0.469
TCGTCGTCCTTCCAGTAGGCAT	-1.51
TCTGCTTCTTGGCATCAGCGGC	-1.05
TTGTTTGAGCCGCGGCAGCTGG	-1.54
TTCTGCTTCTTGGCATCAGCGG	-0.999
